# Hit rate of the full screen: of about 52,000 compounds, about 4,300 (8.3%) were called active. The sample as a whole holds a higher share of actives than the screen did. Values without a mark were called inactive. Cut-off read from the data, not from the text of the source: active = survival mostly below about 52% (no sharp cut-off); inactive = mostly above about 56%.
# Test system: DeltatarO mutant
# Assay: growth inhibition of S. aureus wild type versus tarO mutant, primary screen, teichoic acid synthesis inhibitors, RN4220, OD600 (AID 463173)
# Settings: OD600, 18 h, hits give low values, screened at 18.75 µg/mL (by protocol)
row,Compound,survival
1,Clc1ccc(Nc2nc(-c3ccccc3)c3ccccc3n2)c(Cl)c1,72%
2,CC(C)Cn1c(=O)c2ccccc2n2c(-c3ccc(Br)cc3)nnc12,94%
3,Cc1c(Cl)cccc1NC(=O)Cn1cnc2nc3c(cc2c1=O)CCCC3,126%
4,Cc1ccc(C2=Nc3ccccc3N(CC(=O)Nc3cccc(F)c3)C(=O)C2)cc1C,79%
5,CCc1ccc(NC(=O)c2sc3nc(C)c(Cl)c(C)c3c2NC(=O)c2ccccc2OC)cc1,130%
6,COc1ccc(OC)c(/C=N/c2ncn[nH]2)c1,101%
7,CNc1oc(/C=C/c2cc(OC)c(OC)c(OC)c2)nc1C#N,69%
8,Cc1ccc2onc(CC(=O)N3CCN(c4ccccc4F)CC3)c2c1,71%
9,CCc1ccc(-c2[nH]c3c(c2-c2sc(C)c(C(=O)OC)c2O)c(=O)n(C)c(=O)n3C)cc1,51%
10,CC1(c2ccccc2)OC(=O)C(C#N)C12CCCCC2 (stereo unspecified),103%
11,CC(SCc1ccccc1)C(=O)NCc1ccccn1 (stereo unspecified),77%
12,CCc1ccccc1NC(=O)c1nc(-c2ccncc2)no1,46%
13,CCc1ccc(-c2cn3c(n2)sc2cc(C(=O)NCCCc4ccccc4)ccc23)cc1,70%
14,CCn1c(=O)c(=O)n(CC)c2cc(N3CCCCC3)c(NC(=O)c3cccc(OC)c3)cc21,85%
15,COc1ccc(Cn2ccc3nc(C)c(C(=O)N4CCN(c5cccc(OC)c5)CC4)cc3c2=O)cc1,81%
16,Cc1c(Cl)cccc1NC(=O)c1ccc2c(c1)CCN2S(=O)(=O)c1ccccc1,39% (active)
17,CCc1ccc2oc(C(=O)NCc3ccccc3)cc(=O)c2c1,66%
18,CCCCOc1ccc(C(=O)Nc2sc3c(c2C(=O)OCC)CCCCC3)cc1,50%
19,Cc1ccc(Cn2c(CO)cnc2SCc2ccc(F)cc2)cc1,109%
20,CCc1ccc(-c2nc(CS(=O)CC(=O)NCCc3ccc(Cl)cc3)c(C)o2)cc1 (stereo unspecified),91%
21,COc1ccccc1CNC(=O)CCNS(=O)(=O)c1ccc2c(c1)CCCC(=O)N2,60%
22,CC(C)Cn1c(-c2ccc(S(=O)(=O)N3CCOCC3)cc2)csc1=Nc1cc(Cl)ccc1Cl,82%
23,CCc1cccc(NC(c2nnc(-c3ccccc3)o2)c2ccc(F)cc2Cl)c1 (stereo unspecified),83%
24,COc1ccc(Nc2ncc(C(=O)N3CCN(c4cccc(Cl)c4)CC3)c3ccccc23)cc1,62%
25,Cc1cccc(N2CCN(C(=O)Cc3c(C(=O)O)c(C)cn3C)CC2)c1C,96%
26,Cc1cccc(-c2nc(S(=O)(=O)c3ccccc3)c(N3CCN(c4ccccc4)CC3)o2)c1,112%

row,Compound,survival
1,CCn1c(=O)n(CC)c2cc(N3CCCCC3)c(NC(=O)Nc3ccccc3C(F)(F)F)cc21,101%
2,Cc1coc2c(C)c3oc(=O)c(CCC(=O)N4CCCCC4)c(C)c3cc12,44% (active)
3,CC(C)c1ccc(NC(=O)CS(=O)(=O)c2cccc3nsnc23)cc1,78%
4,Cc1cc(C)c(NC(=O)C(C)n2nc(C)c3sc4ccccc4c3c2=O)c(C)c1 (stereo unspecified),60%
5,CCc1ccc(-c2nc(SCC(=O)NCC3CCCO3)c(-c3ccc(C)cc3)[nH]2)cc1 (stereo unspecified),103%
6,COc1ccc(NC(=O)CSc2nnc(-c3ccncc3)n2-c2ccccc2)cc1,77%
7,CCN1CCCC1CNC(=O)Nc1c[nH]c2ccc(C)cc2c1=O (stereo unspecified),102%
8,CCCCOC(=O)c1ccc(OC(=O)c2sc3ncn(Cc4ccccc4Cl)c(=O)c3c2C)cc1,90%
9,O=c1nc2sc3ccccc3n2c(=O)n1-c1ccc(Cl)c(Cl)c1,22% (active)
10,Cc1ccc(C(=O)CSc2nnc(CSc3nc(C)cc(C)n3)n2C)cc1,88%
11,CCOc1cccc(CC(=O)NCc2ccc3c(c2)CCN3C(=O)c2cccc(C)c2)c1OCC,54%
12,Cc1ccc(CCNc2ncnc3onc(-c4ccc(Cl)cc4)c23)cc1,46%
13,COc1cccc(C(=O)N(Cc2ccc(C)o2)C2CCS(=O)(=O)C2)c1 (stereo unspecified),96%
14,CN1CCN(C(=O)C(=O)Nc2c3c(nn2-c2ccc(F)cc2)CSC3)CC1,72%
15,Cc1ccc(-n2c(=O)c3c4c(sc3n(CC(=O)Nc3cccc(Cl)c3)c2=O)CCCCC4)cc1C,105% (active)
16,CCCCCOc1ccccc1Cn1c(=O)oc2ccc(C)cc21,5% (active)
17,Cc1ccc(Cn2c(Cc3ccccc3)nc3ccccc32)cc1,-1% (active)
18,CCc1ccccc1NC(=O)c1c(NC(=O)c2ccccc2)sc2c1CCCC2,42% (active)
19,Cc1ccc(-n2ncc3c(Nc4cccc(C)c4C)ncnc32)cc1,94%
20,COc1cccc(-n2c(SCC(=O)N3CCCCC3)nc3c([nH]c4ccccc43)c2=O)c1,20% (active)
21,CCOc1ccc(Nc2c(S(=O)(=O)c3ccccc3)cnc3ccccc23)cc1,38% (active)
22,Cc1oc2c(cc(NS(=O)(=O)c3ccc(C(C)C)cc3)c3ccccc32)c1C(=O)O,42% (active)
23,COc1ccc(NC(=O)Cn2c(=O)c3cccn3c3ccccc32)cc1,49%
24,COc1ccc(-n2c(/C=C/c3cccc4ccccc34)nc3ccccc3c2=O)cc1Cl,78%
25,COc1ccc(-c2cc(C(=O)OCC(=O)c3cccc(OC)c3)c3cccc(Cl)c3n2)cc1,74%
26,Cc1ccc(CCNC(=O)c2cc3c(s2)-c2c(C)cccc2OC3)cc1,93%

row,Compound,survival
1,Cc1cccc(NC(=O)c2c(Br)sc3c2CCCC3)c1,3% (active)
2,CC(=O)OC(COCc1ccccc1)Cn1cnc2ccccc21 (stereo unspecified),69%
3,Cc1sc(-n2c(C)cc(/C=C(\C#N)C(=O)NCc3ccco3)c2C)c(C#N)c1C,84%
4,COc1ccccc1CNC(=O)c1sc2nc3n(c(=O)c2c1C)CCC3,103%
5,COc1ccc(-c2nc(CSCC(=O)N3CCN(c4ccccc4)CC3)c(C)o2)cc1,60%
6,Cc1[nH]c2ccccc2c1C1(O)C(=O)N(Cc2ccccc2)c2ccc(Cl)cc21 (stereo unspecified),24% (active)
7,Cc1ccc(C)c2nc(SCC(=O)OC(C)C)c(C#N)cc12,92%
8,COc1ccccc1NC(=O)CN1C(=O)CCSc2ccccc21,89%
9,COCCCn1c(-c2ccc(S(=O)(=O)N3CCOCC3)cc2)csc1=Nc1ccccc1,52% (active)
10,CC(C)c1ccc2oc(-c3cc(NC(=O)c4cccnc4)ccc3Cl)nc2c1,-2% (active)
11,NC(=O)CC(c1ccccc1)c1ccc2c(c1)OCO2 (stereo unspecified),97%
12,Fc1ccc(-n2ncc3c(Nc4ccc5c(c4)OCCO5)ncnc32)cc1,97%
13,COc1cccc(N2CCN(c3ncc4c(n3)CCN(Cc3ccc(Br)cc3)C4)CC2)c1,79%
14,CCn1c2c(c(=O)n3ncc(C(=O)Nc4ccc(Cl)cc4C)c13)CN(Cc1ccc(OC)cc1)CC2,87%
15,Cc1ccccc1-c1nn2c(=O)cc(CN3CCN(C(=O)c4ccccc4Br)CC3)nc2s1,116%
16,Cc1ccc(C(=O)C2=C(O)C(=O)N(CCc3ccccc3)C2c2ccncc2)o1 (stereo unspecified),103%
17,CC1CCCCC1NC(=O)CSc1nccc(=O)[nH]1 (stereo unspecified),69%
18,CCC(=O)N1c2ccccc2CC1C(=O)NCCN1CCN(c2cccc(C)c2C)CC1 (stereo unspecified),77%
19,Cc1cccc(OCC(=O)N(Cc2cccs2)c2ccc(Cl)cc2)c1C,61%
20,Cc1nc2nc(SCC(=O)NC(C)c3ccccc3)nn2c(C)c1Cc1c(F)cccc1Cl (stereo unspecified),68%
21,CC(=O)c1cccc(NC(=O)[C@H](Cc2ccccc2)N2Cc3ccccc3C2=O)c1,67%
22,CCCCOc1ccc(C2=NC(c3ccncc3)=Nc3ccc(Br)cc3N2)cc1,12% (active)
23,COc1ccc(NC(=O)c2ccc3c(c2)nnn3C2CCCC2)cc1Cl,88%
24,O=C(NCc1ccccc1)c1nc(S(=O)(=O)Cc2ccccc2)ncc1Cl,18% (active)
25,CCc1ccc(CNC(=O)CCCn2ccc3cc(S(=O)(=O)N4CCCC4)ccc32)cc1,91%
26,O=C(COc1ccccc1[N+](=O)[O-])Nc1cccc(-c2nc3ccccc3s2)c1,65%

row,Compound,survival
1,Cc1c(NC(=O)c2cccs2)cccc1-c1nc2cc(Cl)ccc2o1,42%
2,COc1cccc(CNC(=O)CCc2nnc3n(C)c(=O)c4sccc4n23)c1,63%
3,CCOc1ccc(/C=C/c2nc(C#N)c(NC3CCCCC3)o2)cc1,65%
4,Cc1ccccc1CNC(=O)c1nn(-c2ccccc2F)nc1CO,85%
5,Cc1ccc(S(=O)(=O)N2CCCC2C(N)=O)cc1 (stereo unspecified),59%
6,COc1cc(NS(=O)(=O)c2ccc(NC(=O)c3ccc(Cl)cc3Cl)cc2)nc(OC)n1,98%
7,CN(C)CCN(C(=O)c1ccco1)c1nc2c(F)cc(F)cc2s1,72%
8,COc1ccc(CCNC(=O)c2cc3n(n2)C(C(F)(F)F)CC(C2CC2)N3)cc1OC (stereo unspecified),99%
9,O=C(Nc1ccc(C(=O)OCc2cc(=O)n3c4c(sc3n2)CCCC4)cc1)c1ccc(Cl)cc1,92%
10,CCCOc1ccc(CNC(=O)C2CCN(C(=O)c3sccc3-n3cccc3)CC2)cc1,79%
11,CCOC(=O)c1c(NC(=O)/C=C/c2ccc(OCC)cc2)sc(C)c1C,50%
12,CCCCN(Cc1ccccc1)C(=O)c1oc(=O)c2ccccc2c1-c1ccc(C)cc1,8% (active)
13,CC1Cc2cc(C(=O)NC3CCCCC3)ccc2O1 (stereo unspecified),71%
14,Cc1ccc(S(=O)(=O)NCCSc2nnnn2-c2ccc(Cl)c(C(=O)O)c2)cc1,138%
15,O=S1(=O)C=C(Sc2nnnn2-c2ccccc2)c2ccccc21,4% (active)
16,Cc1ccc(F)cc1NC(=O)CCSc1nc(-c2ccco2)cc(C(F)(F)F)n1,48%
17,CCN(c1ccc(C)cc1)S(=O)(=O)c1nnc(NC(=O)c2cccs2)s1,14% (active)
18,CC(C)(C)OC(=O)N1CCC(c2c(C(=O)N3CCN(c4ncccn4)CC3)cnn2-c2ccccc2)CC1,94%
19,CC1=C(c2ccc(Cl)cc2)S(=O)(=O)N=C1N1CCN(c2cccc(C(F)(F)F)c2)CC1,71%
20,CC(C)CC(=O)Nc1ccc(Cl)c(-c2nc3ccccc3[nH]2)c1,39% (active)
21,CCOc1ccc(-n2nc3ccc(NC(=O)c4ccc(-c5cccc(Cl)c5)o4)cc3n2)cc1,45% (active)
22,CC(=O)Nc1ccc2nc(SCc3ccccc3)sc2c1,63%
23,Cc1ccc(NC(=O)c2cnc(N3CCCC3)nc2C)cc1F,89%
